Structures are written as SMILES. The panel holds about 83,000 compounds, 20% with a hit somewhere; the sample as a whole holds those more often.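 Treatment: one concentration, 48 hours, 96-well format. Scoring: percent growth, with anything below 10 considered active.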 Values without a mark were called inactive. Active and inactive are the calls of the source.

Holding throughout (test): NCI-60 one-dose screen, 48 h (100 = growth as untreated, 0 = no growth, -100 = all killed)
Common to all, as to conditions: 10 µM unless noted

The subject of assay [1] is MALME-3M melanoma.
The test system of assay [2] is MDA-MB-231 breast.
The test system of assay [3] is RXF 393 renal.
Assay [4] relates to SF-268 CNS.
In assay [5] the test system is SF-295 CNS.
Assay [6] concerns SF-539 CNS.
Assay [7] relates to UACC-257 melanoma.
Assay [8] relates to M14 melanoma.
In assay [9] the test system is HCT-15 colon.
The test system of assay [10] is HT29 colon.
The test system of assay [11] is SNB-75 CNS.
In assay [12] the test system is SNB-19 CNS.
The test system of assay [13] is PC-3 prostate.
Assay [14] relates to SK-MEL-5 melanoma.
In assay [15] the test system is UACC-62 melanoma.
The subject of assay [16] is SK-MEL-28 melanoma.
Assay [17] concerns SK-MEL-2 melanoma.
For assay [18], the system named is K-562 leukemia.
Assay [19] deals with U251 CNS.
Assay [20] relates to LOX IMVI melanoma.

Turning to `CCN1CCN(S(=O)(=O)c2oc(-c3ccc(Cl)cc3)nc2C#N)CC1`, the growth is -53.6% (active) in assay [1]; 26.7% in [2]; -60.2% (active) in [3]; 112% in assay [4]; 108% in assay [5]; 53.1% in assay [6]. Also, the growth in assay [7] is 89.9%; in assay [8], -50.6% (active); in assay [9], -35.5% (active); in [10], 2.82% (active); in [11], 87.5%; in assay [12], 95.8%. For the same molecule, the growth is 87.4% in [13]; 95.2% in assay [14]; 88.7% in assay [15]; 53.5% in [16]; 104% in assay [17].

In the case of `CC(=O)Oc1ccccc1C(=O)Nc1ccc(C(=O)/C=C/c2ccncc2)cc1`, the growth is 6.54% (active) in assay [18]; 86.6% in [1]; 33.6% in assay [2]; -4.73% (active) in assay [3]; 85.5% in [4]; 49.5% in [5]. The growth was 4.63% (active) in assay [6]; 92.4% in assay [7]; -23.9% (active) in assay [9]; 5.38% (active) in assay [10]; 76% in assay [12]; 21.1% in assay [19]. Besides, the growth in assay [13] is 70.4%; in assay [15], 50.3%; in assay [20], -73.6% (active); in assay [16], 55.8%; in assay [17], 108%.

With `N#Cc1nc(-c2ccccc2)oc1S(=O)(=O)N1CCCCC1`, the growth was -68.8% (active) in [1]; 20.6% in assay [2]; -71.8% (active) in assay [3]; 110% in assay [4]; 107% in [5]; 77.3% in [6]. The growth in assay [7] is 94.1%; in assay [8] it was -15.2% (active); in assay [9] it was -35.3% (active); in [10], 2.86% (active); in assay [11], 94.8%; in assay [12] it was 95.8%. Moreover, the growth in assay [19] is 94.5%; in assay [13] it was 88.1%; in assay [14], 93.7%; in assay [15], 96.4%; in assay [20], -82.5% (active); in assay [16] it was 85.1%. Moreover, in [17], the growth is 97.9%.

With `C#Cc1nc(C2=C(C)C(OC(C)=O)/C(=N/OC(C)=O)C2)cs1` (stereo unspecified), the growth in assay [18] was 15.4%; in assay [1] it was -46.5% (active); in assay [2] it was -69.9% (active); in assay [3], -19.5% (active); in [4], -42.6% (active); in [5] it was -89.8% (active). For the same molecule, the growth in [6] is -90.9% (active); in assay [7], 85.5%; in assay [9] it was -11.2% (active); in [10], -14.1% (active); in assay [11], -89% (active); in [12], 78.4%. Further, the growth is -13.9% (active) in [19]; -11.1% (active) in assay [13]; 89.7% in assay [14]; 11.3% in assay [15]; 101% in assay [16]; 92.8% in [17].

As to `N#Cc1ccc(/C=N/NC(=O)c2[nH]c3ccc(Br)cc3c2-c2ccccc2)s1`, the growth in assay [18] was 8.83% (active); in assay [1], 50.1%; in [2], 22.1%; in assay [3], 56%; in assay [4] it was 30%; in assay [5] it was 11.7%. For the same molecule, the growth was 2.47% (active) in assay [6]; 40.9% in assay [7]; 8.95% (active) in [9]; 5.64% (active) in [10]; 49.7% in assay [11]; 29.4% in assay [12]. Besides, the growth in assay [19] was 16.5%; in assay [13], 25%; in [14], -40.9% (active); in assay [15] it was 23.4%; in [16], 58.4%; in [17] it was 30.4%.

As for `COc1cc(-c2nc3ccc(-c4nnc(SCC(=O)Nc5ccc(C(C)=O)cc5)o4)cc3[nH]2)cc(OC)c1OC`, the growth in assay [18] was 108%; in assay [1], 97.7%; in [2], 96%; in assay [3] it was 116%; in assay [4], 111%; in [5], 101%. The growth is 97.6% in [6]; 105% in assay [7]; 103% in assay [9]; 108% in [10]; 100% in assay [12]; 103% in assay [19]. Further, the growth in assay [13] is 93.3%; in [14], 102%; in assay [15], 93.2%; in assay [16], 103%; in [17] it was 115%.

As to `NS(=O)(=O)c1ccc(Nc2nc(SCC(=O)c3ccc(Cl)cc3)nc3ccccc23)cc1`, the growth in [18] was 84%; in assay [1], 92.8%; in [2] it was 87.9%; in assay [3], 103%; in assay [4] it was 104%; in assay [5], 95.1%. The growth in assay [6] is 88.3%; in [7], 102%; in assay [9], 86.6%; in assay [10] it was 105%; in [11] it was 75.3%; in assay [12], 97.8%. In addition, the growth in [19] is 95.2%; in [13], 89.9%; in assay [14] it was 95.3%; in assay [15] it was 79.4%; in assay [20], 99.5%; in assay [17], 100%.

As to `O=C(O)CCCCCN1C(=O)/C(=C/c2ccc(O)c(O)c2)SC1=S`, the growth in [18] was 100%; in [1], 97.5%; in assay [2] it was 91.8%; in assay [3], 124%; in assay [4], 103%; in [5] it was 99.3%. The growth is 96% in assay [6]; 108% in assay [7]; 101% in assay [9]; 116% in assay [10]; 95.1% in [11]; 96.1% in assay [12]. Besides, the growth is 103% in assay [19]; 117% in assay [13]; 98.9% in assay [14]; 96.8% in assay [15]; 140% in assay [17].

The record behind these values is PubChem BioAssay (NCI).
